Measurements as given in PubChem BioAssay (NCI).
About 79,000 compounds went through this panel and 15% of them were active in at least one assay; those are over-represented in the sample as a whole. Rule as the data show it: active = growth inhibition above about 70%; inactive = the rest. Where a SMILES comes first, the peptide text is derived from it. [ ]: non-standard residue; d: D form. The star is where a group is joined. Cbz = O=C(OCc1ccccc1)*; Dha = C=C(N)C(=O)O

Key:
[1] = NCI Yeast Anticancer Drug Screen. Data for the rad50 strain (AID 155);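 also: 0% = growth of vehicle-only cultures of the same strain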; settings: S. cerevisiae rad50 strain growth inhibition; at 50.0 µM; stronger effect = higher value
Procedure, shortened: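 Vehicle-treated cultures provide the reference for the growth inhibition reported for compound-exposed, repair-deficient yeast.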

[2] = NCI Yeast Anticancer Drug Screen. Data for the mec2-1 strain (AID 157); settings: S. cerevisiae mec2-1 strain, at 50.0 µM, stronger effect = higher value
Procedure, shortened: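 Each compound was tested on mec2-1 yeast, a strain altered in DNA damage repair or cell cycle control. Growth inhibition is reported relative to vehicle.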

[3] = NCI Yeast Anticancer Drug Screen. Data for the sgs1 mgt1 strain (AID 161);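 also: 0% = growth of cultures given vehicle only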; settings: S. cerevisiae sgs1 mgt1 strain, at 50.0 µM, stronger effect = higher value
Procedure, shortened: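 Genetically altered yeast, compound exposure, growth inhibition relative to vehicle.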

[4] = NCI Yeast Anticancer Drug Screen. Data for the cln2 rad14 strain (AID 165);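 also: 0% = growth equal to vehicle treated cultures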; settings: S. cerevisiae cln2 rad14 strain, at 50.0 µM, stronger effect = higher value
Procedure, shortened: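 Test compounds were added to cln2 rad14 yeast cultures; inhibition of growth was then determined by comparison with vehicle treatment.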

[5] = NCI Yeast Anticancer Drug Screen. Data for the bub3 strain (AID 167); settings: S. cerevisiae bub3 mutant strain, at 50.0 µM, stronger effect = higher value
Procedure, shortened: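 Mutant yeast screening strain plus compound; vehicle-treated cultures serve as the 0% inhibition reference.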

[6] = NCI Yeast Anticancer Drug Screen. Data for the mlh1 rad18 strain (AID 175); settings: S. cerevisiae mlh1 rad18 strain growth inhibition; at 50.0 µM; stronger effect = higher value
Procedure, shortened: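 Inhibition values reflect reduced growth of mutant yeast versus vehicle-treated controls following compound exposure; the mutations affect DNA damage repair.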

Measured: growth inhibition

COc1ccc2ccccc2c1C1=NC(C)(C)CO1
inactive: [1] -6.65% | [2] -18.6% | [3] 2.6% | [4] 18.5% | [5] -3.8% | [6] -16.6%

O=C(O)C1=C(C(=O)O)C2CCCC3C4CCCCC4N(N1)C23 (stereo not drawn)
inactive: [1] 20.1% | [2] -13.9% | [3] -20.4% | [4] 3.9% | [5] 1.15% | [6] 22.9%

Cc1ccc(S(=O)(=O)OCC2=C(COS(=O)(=O)c3ccc(C)cc3)C3c4ccccc4C2c2ccccc23)cc1
inactive: [1] 31.3% | [2] 5.35% | [3] 1.55% | [4] -27.8% | [5] -1.35% | [6] 4.8%

N#CC(CC(=O)c1ccccc1)c1ccccc1Cl (stereo not drawn)
inactive: [1] 17.2% | [2] 24.9% | [3] 31.3% | [4] 17.6% | [5] 40.4% | [6] 22%

C(=Nc1cnc2ccccc2c1)c1ccc2ccccc2n1
inactive: [1] -5.3% | [2] -13.4% | [3] -11.3% | [4] -6.2% | [5] -55.9% | [6] -14.8%

CCOCCOCCOC(=O)C(C)O (stereo not drawn)
inactive: [1] 14.7% | [2] 7.1% | [3] 2.25% | [4] 6.55% | [5] -18.6% | [6] -3.4%

S=c1nc[nH][nH]1
inactive: [1] 21.5% | [2] -3.7% | [3] 15.6% | [4] -8.65% | [5] 1.4% | [6] 21.6%

O=CC(=O)c1ccc(F)cc1
inactive: [1] -20.2% | [2] -10% | [3] -0.15% | [4] -15.2% | [5] -8.55% | [6] 2%

O=C(/C=C\c1ccccc1)OCC(=O)c1ccc(-c2ccccc2)cc1
inactive: [1] -20.1% | [2] -2.3% | [3] 1.9% | [4] -34.3% | [5] 1.1% | [6] 4.4%

COc1nc(NC2OCC(OC(C)=O)C(OC(C)=O)C2OC(C)=O)c(-c2csc(N)n2)c(=O)n1C (stereo not drawn)
inactive: [1] -1.9% | [2] -21.9% | [3] -14.6% | [4] 13.6% | [5] -2.3% | [6] 6.85%

COc1ccc(C(=O)C/C(=N\N(C(=O)c2ccc(OC)cc2)c2ccccc2)c2ccc(OC)cc2)cc1
inactive: [1] 13.6% | [2] -24.8% | [3] 9.9% | [4] -21.1% | [5] -9.85% | [6] 6.5%

CC(=O)c1ccc(O)c(C)c1
inactive: [1] -9.3% | [2] -8.9% | [3] -6.55% | [4] 5.5% | [5] -8.1% | [6] -0.2%

O=C(Cl)c1cc(Cl)cc(Cl)c1Br
inactive: [1] 12.9% | [2] 4.7% | [3] 34.5% | [4] 17.6% | [5] 15.9% | [6] 25.7%

C/C(CC(=O)Nc1ccc(Cl)c(Cl)c1)=N/NC(=O)C[N+](C)(C)C
inactive: [1] -9.25% | [2] -14.7% | [3] -6.3% | [4] 26.6% | [5] -14.8% | [6] -6.1%

CCOC(=O)/C=C(/OCC)c1cccc(Cl)c1
inactive: [1] 9.4% | [2] -5.95% | [3] 13.8% | [4] 16.3% | [5] 39.4% | [6] -1.85%

NC1=NC=NCN1c1ccc(N)cc1
inactive: [1] 1.65% | [2] -2.65% | [3] 3.85% | [4] -54.4% | [5] -3.6% | [6] 5.7%

CC(C)Cc1cnc(CC(C)C)c(=O)[nH]1
inactive: [1] -13.6% | [2] -44.6% | [3] -28.1% | [4] 10.8% | [5] -40.2% | [6] -25.9%

O=C1NC(=O)/C(=C/CCCO)N1
inactive: [1] 2.85% | [2] -5.3% | [3] -10.4% | [4] -8.95% | [5] -0.25% | [6] -6.6%

Cc1ccc(N=Nc2ccc(O)c(CN(C)C)c2)cc1C
inactive: [1] -26.4% | [2] -29.5% | [3] 48.5% | [4] -11% | [5] 49% | [6] 36.2%

CCCCN(CCCC)/C(=C/C(=O)OC)C(=O)OC
inactive: [1] 20.1% | [2] 8.55% | [3] 10.1% | [4] 14.2% | [5] 26.9% | [6] 13.6%

Cc1ccc(S(=O)(=O)C23N=NC(C)(C)C2N=NC3(C)C)cc1 (stereo not drawn)
inactive: [1] -10.8% | [2] -19.8% | [3] -6.9% | [4] -58% | [5] -46.6% | [6] 5.4%

CC(=O)OC12c3ccccc3C(c3ccccc31)C1C(=O)N(c3ccccc3O)C(=O)C12 (stereo not drawn)
inactive: [1] -15.8% | [2] -17.4% | [3] -4.15% | [4] 6.2% | [5] -5.4% | [6] 7.7%

CN(C)CCCN1N=Nc2cccc3cccc1c23
inactive: [1] 1.75% | [2] 8.25% | [3] -14.3% | [4] 11.7% | [5] 15.2% | [6] 20.1%

S=C(Cc1cccnc1)N1CCOCC1
inactive: [1] -7.85% | [2] 41.5% | [3] 8.2% | [4] -27.9% | [5] 5.15% | [6] 45.5%

C=C(NC(=O)CNC(=O)OCc1ccccc1)C(=O)O (Cbz-Gly-[Dha]-OH)
inactive: [1] 3.05% | [2] 11.2% | [3] 7.4% | [4] -9.85% | [5] 15.7% | [6] 14%

Cc1ccc(C(=O)Cc2nc3c([nH]c2=O)c(C)nn3-c2ccccc2)c(C)c1
inactive: [1] 2.6% | [2] -27.5% | [3] 2.55% | [4] 12.7% | [5] -0.85% | [6] 4.7%

Nc1ncnc2c1ncn2-c1ccccc1
inactive: [1] 4.05% | [2] 2.95% | [3] -2.05% | [4] 9.7% | [5] 9.85% | [6] -17.4%

C/C=C/C#CC#C/C=C/C=C/CC
inactive: [1] 10.1% | [2] 0.7% | [3] -1.35% | [4] 8.6% | [5] 16.6% | [6] -2.05%

O=CN(Cc1cnccn1)Cc1cnccn1
inactive: [1] -2.8% | [2] 7.3% | [3] -6.75% | [4] -33.1% | [5] 7% | [6] -14.2%

O=C1c2ccccc2C(=O)N1/N=C/c1ccc([N+](=O)[O-])cc1
inactive: [1] -4.4% | [2] -17% | [3] -16.3% | [4] -11.5% | [5] -13.9% | [6] -22.5%

Cc1nc(C)c(N2CCN(C#N)CC2)c(=O)[nH]1
inactive: [1] -52.6% | [2] -23.6% | [3] -29.1% | [4] 0.35% | [5] -11.7% | [6] -40.2%

CC1=CC(O)CC(C)(C)C1/C=C/C(C)=C/C=C/C(C)=C/C=C/C=C(C)/C=C/C=C(C)/C=C/C1=C(C)CC(O)CC1(C)C (stereo not drawn)
inactive: [1] 14.4% | [2] -15.4% | [3] 22.6% | [4] 16.4% | [5] -30.9% | [6] -37.1%

CCCCC(CC)OC(=O)c1cccc(C)c1 (stereo not drawn)
inactive: [1] 9.15% | [2] 2.25% | [3] 17.8% | [4] -7.4% | [5] -0.05% | [6] 7.1%

CCCCCC/C=N\OC(N)=O
inactive: [1] 12.9% | [2] 15.2% | [3] -4.9% | [4] -12.9% | [5] 3.35% | [6] 11.8%

CC1(C)C2CCC(CCOC(=O)COc3ccc(Cl)cc3Cl)C1C2 (stereo not drawn)
inactive: [1] -13% | [2] -5.45% | [3] 1% | [4] -34.8% | [5] 5% | [6] 29%

CCOC(=O)C(c1ccccc1)C(Cc1ccccc1)(c1ccccc1)c1ccccc1 (stereo not drawn)
inactive: [1] 10.1% | [2] 9.2% | [3] 17.3% | [4] 19.6% | [5] -4.6% | [6] 10.7%

COc1ccc(C(C#N)N2CCCCC2)cc1 (stereo not drawn)
inactive: [1] 21.6% | [2] -6.25% | [3] -13.5% | [4] 22.1% | [5] 7.05% | [6] 0.4%

COc1ccc(C2c3cc4c(cc3OC(C)(OC)C2C)OCO4)c(OC)c1OC (stereo not drawn)
inactive: [1] -1.5% | [2] 5.8% | [3] -4.75% | [4] -19% | [5] -3.6% | [6] 22.1%
